An excerpt weighted towards active compounds, which were near 3.4% of everything screened.
MITF inh: MITF inhibitors, primary screen, biochemical, AlphaScreen, human. Microphthalmia-associated transcription factor (Homo sapiens), O75030. AlphaScreen MITF homodimerization, bead proximity signal. inhibition, % at 2.6 µM. 650,000 compounds, 0.91% hits. AID 1259374, 2018; in the data active = inhibition above about 50%
Target sequence (O75030 whole entry, looked up): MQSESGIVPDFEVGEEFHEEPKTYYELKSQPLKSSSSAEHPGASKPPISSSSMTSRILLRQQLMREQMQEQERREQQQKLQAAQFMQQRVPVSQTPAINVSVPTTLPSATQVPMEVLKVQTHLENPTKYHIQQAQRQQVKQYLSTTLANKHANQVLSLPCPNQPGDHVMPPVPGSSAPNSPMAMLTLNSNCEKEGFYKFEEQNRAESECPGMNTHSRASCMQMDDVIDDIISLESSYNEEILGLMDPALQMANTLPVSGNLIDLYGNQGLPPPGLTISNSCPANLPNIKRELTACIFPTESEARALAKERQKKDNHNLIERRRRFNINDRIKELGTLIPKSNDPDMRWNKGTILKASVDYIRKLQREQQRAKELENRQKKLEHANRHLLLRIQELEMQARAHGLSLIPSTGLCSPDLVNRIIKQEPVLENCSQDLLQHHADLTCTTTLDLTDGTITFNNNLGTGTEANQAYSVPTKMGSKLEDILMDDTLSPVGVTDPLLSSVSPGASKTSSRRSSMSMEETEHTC
GPR151 ag: activators of human GPR151, primary screen, cell-based, PathHunter beta-arrestin, luminescence. PathHunter beta-arrestin GPR151 cells. 650,000 compounds, 1% hits. activation, % at 11.2 µM. G-protein coupled receptor 151 (Homo sapiens), Q8TDV0; in the data active = activation above about 4.9%
FBW7 act: FBW7 E3 ligase activators, primary screen, biochemical, AlphaScreen, human. AlphaScreen FBW7–phospho-cyclin E peptide binding, activator screen. normalized activity (activation), % at 26.1 µM. 650,000 compounds, 0.13% hits. AID 1259310, 2017; in the data active = normalized activity above about 1.9%;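 note: purified mutant Fbw7 with reduced substrate affinity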
TEAD-YAP block: TEAD-YAP interaction inhibition, primary screen, TEAD-YAP interaction inhibitor project, luminescence, HEK-TIYL cells; AID 1259422, 2018; 640,000 compounds, 1.4% hits; inhibition, % at 9.12 µM; TEAD-Gal4/YAP UAS-luciferase luminescence; in the data active = inhibition above about 32%
Each line names hits and unclear results; the compound was inactive in the other large screens.

CC(=O)c1c(C)[nH]c(C(=O)CN(C)Cc2c(F)cccc2Cl)c1C	TEAD-YAP block 49
COc1ccc(C(C)=O)cc1COC(=O)c1ccc(N(C)C)cc1	none
Oc1ccc(N=Cc2ccc[nH]2)cc1N=Cc1ccc[nH]1	MITF inh 87
COc1ccccc1-c1ncnn1-c1sc2c(c1C#N)CCCCC2	none
Cc1ccc2c(c1)Oc1ccc(NC(=O)CCCl)cc1C(=O)N2	TEAD-YAP block 32.8
COc1ccc(-c2cc3ccc(O)cc3oc2=O)cc1OC	none
Cc1cc(C(=O)CSc2nc(N)cc(=O)[nH]2)c(C)n1Cc1cccs1	none
N[C@@H](Cc1ccc(Cl)cc1)c1nc2ccc(-c3cn[nH]c3)cc2c(=O)[nH]1	TEAD-YAP block 86
O=C(NNc1nc2ccccc2s1)Nc1ccccc1	none
Fc1ccc(Br)cc1SCCc1ccncc1	none
O=C(NCc1cccs1)c1nc2c(nnn2Cc2cccc(Cl)c2)c(=O)[nH]1	none
CCn1c2ccccc2n2cc(-c3ccc(Br)cc3)nc12	FBW7 act 2.3
COc1ccc(C(=O)Nc2cnc(NC(=O)c3ccccc3)cc2C)cc1	TEAD-YAP block 45
COc1ccc(C2=NN3COc4ccccc4C3C2)cc1 (configuration not stated)	none
N#CC1=C(N)Oc2cc3c(cc2C1c1cccc(Br)c1)OCO3 (configuration not stated)	TEAD-YAP block 60.5
COc1ccc(CC(=O)Nc2cccc(C(=O)Nc3ccccc3C(=O)O)c2)cc1	none
COc1cc(-c2cnn3ccc(Nc4cc(OC)c(OC)c(OC)c4)nc23)ccc1O	TEAD-YAP block 71.0
O=C(Cc1ccc(-n2cccc2)cc1)NCc1cccs1	TEAD-YAP block 45
Cc1cc(C)n(C(=O)COc2ccc(Cl)cc2C)n1	none
COc1ccc([N+](=O)[O-])cc1NC(=O)Cc1noc2ccccc12	none
C=CCOc1ccc(C(=O)Nc2ccccn2)cc1	TEAD-YAP block 52
c1ccc(-n2cnc3c(NCCN4CCOCC4)nc(Nc4cccnc4)nc32)cc1	TEAD-YAP block 33.7
CC(=O)N1CCc2c(sc(NC(=O)/C=C/c3ccc([N+](=O)[O-])cc3)c2C#N)C1	none
CC(C)(C)c1ccc(C(=O)NCC(=O)Nc2ccccc2)cc1	none
COc1ccc(-n2ncc3c(Nc4ccc(OC)c(Cl)c4)ncnc32)cc1	TEAD-YAP block 53.7
COc1ccc(-c2ccc(C(=O)Nc3cc(OC)c(OC)c(OC)c3)s2)cc1	TEAD-YAP block 36
Cn1c(=O)oc2cc(S(=O)(=O)N3CCCC(C(=O)NCCN4CCCC4)C3)ccc21 (configuration not stated)	none
c1cnc2ccc(Nc3nc(NCCN4CCOCC4)c4ncn(-c5ccsc5)c4n3)cc2c1	TEAD-YAP block 48.3
CC1=C(C(=O)OCCOc2ccccc2)C(c2ccc(C)cc2)C2=C(CC(C)(C)CC2=O)N1 (configuration not stated)	none
CSc1ccc(NC(=O)NCCN2CCN(c3cccc(Cl)c3)CC2)cc1	FBW7 act 4.4
NC(=O)N/N=C/c1cn(-c2ccccc2)nc1-c1cccs1	none
O=C(Nc1ccc(I)cc1)c1cccc(S(=O)(=O)N2CCOCC2)c1	none
Cc1ccc(C(=O)Nc2nc3ccc4sc(C)nc4c3s2)cc1	none
O=C1c2cccc3cccc(c23)C(=O)N1CCNCCO	TEAD-YAP block 64
O=C1CCCN1CCCNc1nc(-c2csc3ccccc23)nc2c1ncn2-c1ccsc1	none
COCCCNCCCOc1ccc(Cl)cc1C(C)(C)C	none
CS(=O)(=O)Nc1cccc(-c2ccnc(Nc3ccc(CC(N)=O)cc3)n2)c1	TEAD-YAP block 37.1
CN(C)c1ccc(N=Cc2sc3ccccc3c2O)cc1	TEAD-YAP block 76
COc1cc(=O)n2c(c1C(=O)NCc1ccsc1)CCN(Cc1cnn(C)c1C)CC2	none
CC(C)OC(=O)c1sc2nc(-c3ccccc3)ccc2c1N	TEAD-YAP block 84
Cn1c(=O)c2[nH]c(Nc3cccc(C(F)(F)F)c3)nc2n(C)c1=O	TEAD-YAP block 45
O=C(Cn1cnc2c(cnn2-c2ccccc2)c1=O)Nc1cccc2ccccc12	none
CCOc1ccc(C(=O)NC2CCCC2)cc1Cl	none
CCOC(=O)C1=C(C)NC2=C(C(=O)CC(c3ccco3)C2)C1c1cccs1 (configuration not stated)	TEAD-YAP block 63
c1ccc(-c2ccn[nH]2)c(Nc2ccnc(Nc3ccc(N4CCOCC4)cc3)c2)c1	TEAD-YAP block 38
Cn1cc(-c2ccc3cnc(Nc4ccc(-n5cnc(-c6ccc(=O)[nH]c6)n5)cc4)nc3c2)cn1	TEAD-YAP block 39.8
COc1ccc(Br)cc1/C=C1\N=C(c2cc(Br)ccc2OC)OC1=O	none
Oc1c(C(Nc2ccccn2)c2ccc(Br)cc2)ccc2cccnc12 (configuration not stated)	TEAD-YAP block 83.6
O=C(CNC(=O)c1cccs1)OCc1c(F)cccc1Cl	none
Cc1ccc2c(c1)Cc1nc3ccccc3nc1-2	TEAD-YAP block 65
CN(CCc1ccccn1)Cc1ccc(Br)cc1	none
CC1=C/C(=C\c2c(O)n(Cc3ccco3)c(=S)[nH]c2=O)C(C)=N1	MITF inh 83.5
Cc1ccc(-c2nc3ccccc3s2)cc1N	TEAD-YAP block 54.0
O=C1C(=O)N(Cc2cccc3ccccc23)c2ccc(Br)cc21	none
Cc1ccc(N/C(=N/S(=O)(=O)c2ccccc2)c2ccccc2)cc1	TEAD-YAP block 44
CC1(C)N=C(SCC(=O)Nc2ccc(F)cc2)C(c2ccccc2)=N1	none
O=C(Nc1ccc(Oc2ccccc2)cc1)c1ccc(F)c(S(=O)(=O)N2CCOCC2)c1	TEAD-YAP block 63
COc1ccc(CC(=O)NCCCOC(C)C)cc1	none
CCN1CCN(c2ncc3c(n2)CC(c2cc(OC)c(OC)c(OC)c2)CC3=O)CC1 (configuration not stated)	TEAD-YAP block 47
Cc1nc(C)n(-c2ccc(Nc3ncc4ccc(-c5cnn(C)c5)nc4n3)cc2)n1	TEAD-YAP block 72
CC(C)(C)C1CCC(OC(=O)Nc2ccccc2)CC1 (configuration not stated)	none
CC(=O)c1cccc(NS(=O)(=O)c2ccc(NC(=O)c3ccccc3Cl)cc2)c1	TEAD-YAP block 39
NS(=O)(=O)c1ccc(N=Cc2c(O)n(Cc3ccco3)c(=O)[nH]c2=O)cc1	MITF inh 79
CCCCOc1ccc(C(=O)On2c(-c3cc(OC)cc(OC)c3)nc3ccccc3c2=O)cc1	none
Cc1sc(NC(=O)c2ccc(S(=O)(=O)N(C)c3ccccc3)cc2)nc1-c1ccccc1	none
O=C1NC(=O)N(Cc2ccco2)C(=O)/C1=C\c1ccc(-c2ccc(Br)cc2)o1	MITF inh 69.8
CCN1CCCC1CNC(=O)c1cc(NC(C)=O)c(N(C)C)cc1OC (configuration not stated)	none
CCC(=O)Oc1ccc(C(=O)Nc2ccc(N(C)C)cc2)cc1	TEAD-YAP block 38

Source: PubChem BioAssay (The Scripps Research Institute Molecular Screening Center)
